ATXN2 expr inh: reduces ATXN2 reporter expression in HEK-293 cells; HEK-293 ATXN2-luciferase reporter, luminescence, 24 h; Potency, µM (series often up to 57 µM), for the others: top-dose activity change, negative = inhibition, usual class: inhibitors; actives 0.72% (n = 360,000); also: % is scaled to controls: 0 for no effect and ±100 for the full control effect; nearly all actives have a fitted effect of over 55% in size
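ATXN2-luciferase reporter cells (luciferase flanked by upstream and downstream ATXN2 gene portions) were treated 24 h at 37 °C with compounds at up to 57 uM. SteadyGlo luminescence gave expression; GF-AFC fluorescence gave viability.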
S2 tox: reduces viability in counter-screen for ATXN expression inhibitors | S2 cells (HEK-293 line with an ATXN2-luciferase reporter) viability, CellTiter-Fluor protease fluorescence, 24 h | Potency, µM (series often up to 56.7 µM), usual class: cytotoxic | actives 0.49% (n = 400,000) | AID 651635; also: nearly all actives have a fitted effect of over 40% in size
HepG2 viability: kills HepG2 cells in TGF-b inhibitor counter-screen. actives 0.76% (n = 410,000). HepG2 CAGA-GFP viability, ATP luminescence, 18 h. Potency, µM (highest dose often 46.1 µM), for the others: top-dose activity change, negative = cytotoxicity, actives largely listed as cytotoxic
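CellTiter-Glo luminescence gave cytotoxicity after 18 hours at 37 degrees C. The cells were HepG2 CAGA-GFP in 1% FBS DMEM, stimulated with 500 pg/mL TGF-beta after compound addition. %Activity was normalised to no-cell wells (complete cell-killing) and DMSO (no toxicity), and curves were fitted and classified.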
A549 viability: A549 cytotoxicity, counter-screen for Nrf2 inhibitors; A549 ARE-Fluc cells, CellTiter-Fluor viability, 18-24 h; Potency, µM (highest dose often 46 µM), for the others: at the top dose activity change, negative = cytotoxicity, usual class: inhibitors; actives 0.16% (n = 390,000); also: % is scaled to controls: 0 for no effect and ±100 for the full control effect
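A549 ARE-Fluc cells in 5% FBS OPTI-MEM, 5000 cells/well, rested 2 h then exposed to compounds in concentration-response for 18-24 h at 37 °C. Viability by CellTiter-Fluor fluorescence (Ex 405/Em 525) after 30 min; luciferase luminescence (BugLite, 15 min, RT) read afterwards.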
TGFb SMAD3 inh: inhibitors of TGF-b signaling. Potency, µM (top dose mostly 46.1 µM), without a hit: top-dose activity, negative = inhibition, actives largely listed as inhibitors. HepG2 CAGA-GFP TGF-b/SMAD3 reporter, GFP fluorescence, 18 h; TGF-beta stimulated, 500 pg/mL final. AID 588855. actives 1.2% (n = 410,000); also: % is scaled to controls: 0 for no effect and ±100 for the full control effect; nearly all actives have a fitted effect of over 65% in size
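GFP signal (ex488/em500-530) from TGF-beta-stimulated HEPG2 CAGA-GFP cells, 500 pg/mL final, 18 h at 37 degrees C in DMEM plus 1% FBS, normalized to unstimulated and DMSO-stimulated controls.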
Nrf2 block: inhibitors of Nrf2 signaling; A549 ARE-Fluc reporter, luciferase luminescence, 18-24 h; Potency, µM (top dose mostly 46 µM), for inactives: at the top dose activity change, negative = inhibition, hits mostly inhibitors; actives 2.1% (n = 360,000); AID 504444; also: % is scaled to controls: 0 for no effect and ±100 for the full control effect; nearly all actives have a fitted effect of over 60% in size
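A549 ARE_Fluc cells (5000/well, 5% FBS OPTI-MEM) pre-incubated 2 h, then treated with compounds 18-24 h at 37C/5% CO2 in concentration-response. CellTiter-Fluor viability read first; BugLite luciferase luminescence after 15 min at room temperature gives Nrf2 activity.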
Starred values were filed as active, the others as inactive; i = inactive; ? = inconclusive; · = not tested or not shown; ! = a repeat was not active; [ ] = dose if it differs, or a comment. A selection: hits, their analogues and other compounds. The true share with any hit is near 3.8%. Calls follow the shape of the dose curve; as a rule, active = well fitted curve in the direction sought with a large enough effect; inconclusive = small, poorly fitted or top-dose-only effect, or another doubt; inactive = no such curve, though single readings can be large; an effect the other way counts as inactive or inconclusive. Potency is read from the fitted curve at half-maximal effect.

SMILES | ATXN2 expr inh | S2 tox | HepG2 viability | A549 viability | TGFb SMAD3 inh | Nrf2 block
c1ccc(-c2nc(-c3ccccn3)nc(-c3ccccn3)n2)nc1 | ? | ? | -44.1% | -14.2% | -27.0% | 2.8%
ClC(Cl)(Cl)c1nc2ccccc2n2nncc12 | 12.6µM* | ? | 20µM* | ? | 15.8µM* | ?
C=CCOc1ccc(CN(C)C(=O)CNC(=O)c2ccc(-c3ccccc3)cc2)cc1 | -32.2% | i | -25.8% | -20.7% | ? | 16.4µM*
CCCCn1c(SCC(=O)Nc2ccccc2C(F)(F)F)nc2ccsc2c1=O | -2.9% | ? | -24.1% | -3.6% | ? | -16.5%
Nc1c(C(=O)NCc2ccccc2)c2nc3ccccc3nc2n1-c1ccc2c(c1)OCO2 | 22.4µM* | i | 2.8% | 0.7% | 7.2% | ?
Cc1cc(-c2ccccc2)nc(SCC(=O)c2cccc([N+](=O)[O-])c2)n1 | 3.4% | i | 12.6% | -4.3%[1.84 µM] | -4.0% | ?
O=C(Nn1c(C2CCCCC2)nc2ccccc2c1=O)c1ccc(Cl)c([N+](=O)[O-])c1 | -23.1% | i | -24.3% | -0.5% | ? | 6.7%
COc1ccccc1C(=O)NCC1CCN(c2ccc(S(=O)(=O)N3CCOCC3)cc2)CC1 | -15.3% | i | -30.5% | ? | ? | 23.1µM*
CN(C)c1ccc(C=c2c3ccccc3n3c2c2ccccc2[n+]3C)cc1 | 6.31µM* | ? | -43.2% | ? | 2.51µM* | 8.2µM*
Cc1ccc(CNC(=O)C2CCCN(S(=O)(=O)c3cn(C)cn3)C2)cc1 (centres undefined) | · | · | -1.9% | -2.5% | -4.2% | ·
COc1ccc(C2c3c(n(C)c4ccccc34)C(=O)N2CC(=O)Nc2c(C)cc(C)cc2C)cc1 (centres undefined) | · | · | -19.7% | -6.5% | ? | -26.8%
CC1CCN(c2nc(-c3ccccc3O)nc3ccccc23)CC1 | · | · | 2.5% | -9.6% | -1.0% | 27.6%
Cc1nc(SCC(=O)NCC2COc3ccccc3O2)c2c(C)c(C)sc2n1 (centres undefined) | ? | i | -20.5% | 0.8% | -8.6% | 20.6µM*
Oc1cc(OCc2ccccc2)ccc1-c1[nH]ncc1-c1ccccc1 | ? | ? | 20µM* | 0.8% | ? | 8.4%
CC(C)N(C(=O)[C@H]1C[C@H](CC(=O)NCCC2=CCCCC2)C(=O)N2CCc3c([nH]c4ccc(Cl)cc34)[C@]12C)C(C)C | -7.1% | i | -22.1% | ? | ? | 20.6µM*
COc1cc(/C=N/NC(=O)c2ccccc2O)ccc1OCC(=O)Nc1ccccc1 | 10.8% | ? | -48.2% | -7.3% | -24.8% | ?
CN(C)CCCNC(=O)C[C@H]1C[C@H](C(=O)N2CCOCC2)[C@@]2(CCC3CCCC3)c3[nH]c4cc(-c5ccco5)ccc4c3CCN2C1=O | 25.1µM* | · | -104.4% | -1.7% | ? | 6.4%
O=C(c1ccc(C#Cc2ccccc2)o1)N1CCN(c2ccccn2)CC1 | ? | ? | -28.0% | ? | ? | 18.4µM*
CC1CC(C)CN(S(=O)(=O)c2ccc(C(=O)Nc3nnc(-c4cccs4)o3)cc2)C1 (centres undefined) | ? | ? | -20.9% | ? | -8.2% | 5.01µM*
Cc1c(CN(C)C(=O)c2cc(-c3ccccc3)nc3ccc(Br)cc23)cnn1C | 22.4µM* | ? | -28.9% | -0.4% | -26.2% | 9.2µM*
Cc1ccc(-n2nc(C)c3c(C)cc(=O)n(CC(=O)NC(C)c4ccccc4)c32)cc1 (centres undefined) | -6.2% | i | 3.4% | 6.7% | 2.8% | ?
CC1=C(C(=O)Nc2cccc(C(F)(F)F)c2)C2(CCN(C(C)C)CC2)OC1=O | -21.0% | i | -20.3% | 2.6% | -7.9% | ?
Cc1ccc(S(=O)(=O)NCC(=O)N2CCOCCOCCOCC2)cc1 | 16.3% | i | 1.9% | 1.2% | -6.3% | 4.5%
Cc1ccc(N2C(=O)C(Cl)=C(N3CCCCCC3)C2=O)c(C)c1 | -9.6% | · | -5.3% | ? | -13.0% | 23.1µM*
